Rows were chosen to be rich in hits. Some 9.3% of all compounds tested hit in one or more screens of this group.
Rab9 promoter act: activators of Rab9 promoter. Huh7 Rab9 promoter-luciferase reporter, luminescence, 24 h. Potency, µM (doses to about 9.22 µM), for inactives: top-dose activation, negative = inhibition, most hits filed as activators. 2.8% of 320,000 active; also: % of control where 0% means no effect; nearly all actives have a fitted effect of over 60% in size
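Luciferase signal after 10 min detection reagent at ambient indicates Rab9 promoter upregulation; stably transfected Huh7 cells were treated 24 h with compound in DMSO at 37 °C, 5% CO2.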
ELG1 repair inh: blocks ELG1-dependent DNA repair in HEK293T cells | HEK293T ELG1-luciferase reporter, luminescence, 16 h; DNA damage induced by 5-fluorouridine | Potency, µM (top dose mostly 46.1 µM), without a hit: at the highest dose activity change, negative = inhibition, hits mostly inhibitors | 2.3% of 330,000 active; also: % is scaled to controls: 0 for no effect and ±100 for the full control effect; nearly all actives have a fitted effect of over 55% in size
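Cells (2,000 per well) received 5-fluorouridine plus test compound or DMSO and were incubated 16 hr at 37 °C, 5% CO2. Luciferase activity was read by luminescence 30 min after ONE-Glo addition; signal suppression marked inhibition of damage-induced ELG1 function.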
FLuc modulator: counter-screen for miR-21 project: firefly luciferase inhibitors or activators; purified FLuc, Km substrates, luminescence inhibition; 6.9% of 360,000 active; Potency, µM (doses to about 57.5 µM), inactives show top-dose activity change, negative = inhibition, usual class: inhibitors; P08659;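 also: plate controls were vehicle for no effect and reference inhibitor for full effect; nearly all actives have a fitted effect of over 55% in size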
Target sequence (P08659 whole entry, looked up): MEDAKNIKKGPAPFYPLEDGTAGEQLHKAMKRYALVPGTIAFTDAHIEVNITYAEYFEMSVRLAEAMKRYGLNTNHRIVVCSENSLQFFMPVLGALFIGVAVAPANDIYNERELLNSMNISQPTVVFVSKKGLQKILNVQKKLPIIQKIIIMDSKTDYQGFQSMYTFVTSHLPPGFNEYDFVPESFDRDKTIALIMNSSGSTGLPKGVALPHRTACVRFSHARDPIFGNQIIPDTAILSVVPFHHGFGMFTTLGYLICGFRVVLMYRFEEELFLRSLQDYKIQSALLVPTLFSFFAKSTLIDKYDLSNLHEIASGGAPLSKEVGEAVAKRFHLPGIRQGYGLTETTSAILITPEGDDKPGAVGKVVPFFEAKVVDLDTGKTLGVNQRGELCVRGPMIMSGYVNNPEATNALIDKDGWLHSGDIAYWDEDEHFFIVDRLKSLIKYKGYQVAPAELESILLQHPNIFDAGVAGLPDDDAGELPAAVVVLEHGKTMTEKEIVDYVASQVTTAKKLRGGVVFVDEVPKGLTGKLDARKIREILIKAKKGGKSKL
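Purified P. pyralis luciferase, 10 nM final, with Km-level 10 uM D-luciferin and 10 uM ATP in 50 mM Tris acetate pH 7.5, 10 mM Mg acetate, 0.01% Tween-20, 0.05% BSA; 6-point qHTS titration about 60 µM downward; luminescence read.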
ELG1 genotox: induces genotoxicity in HEK293T cells with luciferase-tagged ELG1; 1.3% of 330,000 active; Potency, µM (series often up to 46 µM), without a hit: at the top dose activity change, positive = activation, actives largely listed as activators; HEK293T ELG1-luciferase reporter, luminescence, 16 h; also: % of control where 0% means no effect; nearly all actives have a fitted effect of over 60% in size
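DMSO vehicle served as control against compound-treated ELG1-luciferase HEK293T cells; exposure lasted 16 hr at 37 °C and 5% CO2, followed by ONE-Glo luminescence detection after 30 min.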
SMN2 splice up: enhancers of SMN2 splice variant expression. HEK293 SMN2-luciferase splicing reporter, luminescence, 30-36 h. Potency, µM (top dose mostly 46.1 µM), inactives show top-dose activity change, positive = activation, usual class: activators. 2.8% of 210,000 active; also: % of control where 0% means no effect; nearly all actives have a fitted effect of over 55% in size
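HEK293 cells carry an SMN2 minigene-luciferase reporter in which exon 7 inclusion puts luciferase in frame. Cells were seeded at 2000 cells/well, attached for 10-12 hours, then exposed to compounds for 30-36 hours at 37C before ONE-Glo luminescence.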
NPC1 promoter act: NPC1 promoter activation; Potency, µM (top dose mostly 9.22 µM), without a hit: at the highest dose activation, usual class: activators; 2.4% of 320,000 active; Huh7 NPC1 promoter luciferase reporter, 24 h; AID 485313; also: % of control where 0% means no effect; nearly all actives have a fitted effect of over 60% in size
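Huh7 cells stably carrying NPC1 promoter–luciferase, plated in Opti-MEM with 10% FBS for 2 h, were exposed to compound in DMSO for 24 h at 37 °C; luciferase reagent was added for 10 min and luminescence read.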
The depositor's hits bear a star; ? = inconclusive; . = no result given; [ ] = dose if it differs, or a comment. Calls follow the shape of the dose curve; as a rule, active = well fitted curve in the direction sought with a large enough effect; inconclusive = small, poorly fitted or top-dose-only effect, or another doubt; inactive = no such curve, though single readings can be large; an effect the other way counts as inactive or inconclusive. Potency is read from the fitted curve at half-maximal effect.

SMILES | Rab9 promoter act | ELG1 repair inh | FLuc modulator | ELG1 genotox | SMN2 splice up | NPC1 promoter act
CC(C)(C)n1ncc2c(=O)n(Cc3ccc([S+](=O)([O-])N4CCOCC4)cc3)cnc21 | . | . | 4% | . | . | .
CCCNC(=O)COC(=O)c1ccccc1C(=O)c1ccc(Cl)c([N+](=O)[O-])c1 | -12% | ? | 2% | -9% | -28% | -41%
COCCN1Cc2cccc(C(=O)Nc3cccc(-c4nc5ccccc5[nH]4)c3)c2C1=O | 0% | 4.1µM* | ? | -3% | . | 7%
CCOC(=O)C1=C(C)Nc2ccccc2N=C1NC(=O)c1oc2ccccc2c1COC | -6% | 11µM* | 6% | -9% | . | -5%
CCCOc1cccc(C(=O)NC(=S)Nc2ccccc2)c1 | ? | ? | 8.5µM* | ? | 13µM* | ?
Cc1cc(NC(=O)c2cc(-c3ccncc3)nc3ccccc23)ccc1Br | . | ? | . | -7% | . | .
CCC1(CC)NC(=O)N(CC(=O)Nc2ccc(OCc3ccccc3)cc2)C1=O | . | ? | . | 0% | . | .
COc1cccc(C(=O)/C=C/Nc2cc(C)ccc2O)c1 | -12% | ? | 2.7µM* | ? | . | -5%
CC(=O)OC1CC(O)C(C)(C)C2CC(OC(C)=O)[C@]3(C)C(CC[C@@]4(C)C(c5ccoc5)OC(=O)C5OC534)[C@]12C (some centres not stated) | . | . | . | . | -4% | .
CCC(=O)Nc1ccccc1C(=O)OCc1cc(=O)n2cc(C)sc2n1 | . | . | -1% | . | . | .
CCOC(=O)Cn1nnc(-c2ccc(SC)cc2)n1 | -3% | 17% | 12µM* | 3% | 5% | -2%
Cc1c(C(=O)Nc2ccccc2Br)oc2ccc(S(=O)(=O)N3CCOCC3)cc12 | . | . | -5% | . | . | .
O=C(NCc1ccco1)c1cc(-c2cccc(Cl)c2)on1 | 24% | ? | -4% | ? | -6% | 24%
COc1ccc(-c2ccc(CNCc3ccccn3)o2)cc1Cl | -3% | ? | ? | 8% | . | -4%
CCn1c(SCC(=O)c2cc(C)n(-c3ccc(C(=O)OC)cc3)c2C)nnc1-c1cccnc1 | -4% | ? | 15µM* | -17% | -7% | -1%
CSc1ccc(/C=C(\C#N)C(=O)NC2CCCCC2C)cc1 (configuration not stated) | -3% | -16% | ? | 5% | -22% | -1%
Cc1ccccc1C(=O)Oc1ccc(-c2csnn2)cc1 | -1% | ? | 12µM* | ? | . | 0%
Clc1ccc(CN2CCCN(Cc3ccc(Cl)cc3)C2c2cc3ccccc3c3ccccc23)cc1 | . | . | . | . | -27%[9.22 µM] | .
O=C(Nc1ccc2c(c1)CCC2)c1ccc(F)cc1 | 0.45µM* | ? | 1.1µM* | 1.6µM* | 2.2µM* | 0.71µM*
O=C(Nc1ccccc1)OCCOc1cccc(Br)c1 | 7% | 2% | -9% | 3% | . | 2%
CCSc1nnc(NC(=O)c2cc(C)nc3ccccc23)s1 | -5% | 1% | 4% | 0% | -4% | -3%
O=C(/C=C/c1cccc(Cl)c1)NCCc1ccccc1 | -6% | ? | ? | ? | 15% | 1%
Cc1c(C(=O)Nc2cccc([N+](=O)[O-])c2)csc1-c1ccccc1 | 1.3µM* | ? | 0.85µM* | ? | 28µM* | 0.71µM*
COc1ccc(S(=O)(=O)NC(C(=O)NCCc2ccccn2)C(C)C)cc1 (configuration not stated) | ? | 14% | 1% | 0% | -5% | 0%
